Test results published in the supplement of paper PMC3334620.
The full ranking holds about 33,000 sequences; the median of “E-score (-0.5 to 0.5)” is about -0.016, and the highest 2% start at about 0.32. This excerpt belongs to a sample that is enriched for the highest values.

What follows are sequences tested against T1, Stp1 (UniProt B3LFK1) (assay: PBM E-score (8-mer binding enrichment) (E-score (-0.5 to 0.5)); higher = stronger / more preferred TF binding). Conditions: protein concentration: 200 nM; construct: GST-full length.
T1 sequence: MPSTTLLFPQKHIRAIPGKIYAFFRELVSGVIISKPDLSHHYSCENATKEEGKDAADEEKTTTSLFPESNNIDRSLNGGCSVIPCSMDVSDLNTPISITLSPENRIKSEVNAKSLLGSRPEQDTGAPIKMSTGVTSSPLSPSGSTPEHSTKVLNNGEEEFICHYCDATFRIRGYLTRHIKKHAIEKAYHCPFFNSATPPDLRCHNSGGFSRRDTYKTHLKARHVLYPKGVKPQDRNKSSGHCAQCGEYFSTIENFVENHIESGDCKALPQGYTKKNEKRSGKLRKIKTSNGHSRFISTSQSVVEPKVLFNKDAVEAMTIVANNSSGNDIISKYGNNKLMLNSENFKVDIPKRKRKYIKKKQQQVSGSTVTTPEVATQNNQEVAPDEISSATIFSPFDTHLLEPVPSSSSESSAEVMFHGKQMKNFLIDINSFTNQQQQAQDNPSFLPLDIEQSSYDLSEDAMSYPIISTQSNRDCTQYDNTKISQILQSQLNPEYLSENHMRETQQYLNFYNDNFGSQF
Protocol: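 Universal 'all 10-mer' protein binding microarrays (Agilent AMADID 015681) probed with GST-tagged S. cerevisiae TFs (full-length or DBD) made by in vitro transcription/translation (PURExpress), about 100-200 nM. Bound TF was detected with fluorescent anti-GST. Each ungapped 8-mer (which stands for itself and its reverse complement) is scored by the PBM enrichment score (E-score), a modified Wilcoxon-Mann-Whitney statistic from -0.5 to +0.5, computed with the Universal PBM Analysis Suite. Scale: above 0.35 generally sequence-specific binding.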

Sequence	PBM E-score
TGCAGGCA	-0.105
ACCGTATA	-0.0953
GACGCGGA	0.136
CGGAAACA	-0.0866
AGACGGAA	0.106
AGCCTATG	-0.0976
CTGCGAAG	-0.175
AAAAGGCA	0.359
AACCGTAT	-0.0259
ACCTTTAC	0.0425
TCCCATCA	-0.201
GTGGGCAA	-0.0572
TCATCCGA	0.0548
CATGCGGA	0.156
GCCACGGC	0.469
AAACGGCC	0.368
ATATTAGG	0.0795
GAGGACAA	-0.101
AGACGGGA	-0.12
AGCAGGCA	-0.0398
ACGGCACA	0.479
AGTGCCAA	-0.0972
CGGCAATA	0.352
CAAGCCCG	-0.0901
GGGCCTCA	-0.0568

Sequence	PBM E-score
AGGGACAT	0.0229
CTCGAAAC	0.113
CAGCCTTC	-0.091
AGCGCGGA	0.0636
ATCATTCG	0.119
ACGCCGAG	0.0836
GCCGCCCC	0.378
AACCCACT	0.00826
CACCATTC	0.0105
AGGAGAAT	-0.17
CTCACCCC	0.0927
GCCGTACC	0.46
GCGCACGC	-0.0354
CGGCATCA	0.438
AGGCCTCC	-0.164
AGAGGGCG	0.307
AGTTCTAA	-0.0232
GTTGGGCA	0.0977
GAGGCACA	0.332
ACGTGGCA	0.152
CAACGGCA	0.402
AAAAAGCC	0.34
GTCGACAA	-0.192
AATTCTGA	0.131
GTTCAAAA	0.185

Sequence	PBM E-score
ACCATCAA	-0.149
ACCTTACC	0.0147
CCCGTATA	0.12
AGAGAGAA	-0.198
AAAGGAGG	-0.258
AGCTACCG	-0.16
AGATGCCG	0.397
AAAGGATT	-0.109
GTAGGTCA	-0.249
ACTCTGAG	-0.046
CCAGTGCC	0.179
AAGACGGT	-0.169
AGAGGCAG	-0.125
AGTCTGTA	-0.18
GGAGATAC	-0.0561
CAAGCGGA	-0.0234
AGTCGATC	-0.128
GTCTAAGA	0.0284
CCAACTGA	-0.167
GTGAGGCA	0.367
ATGAGGTG	-0.0679
CTCCCCTC	-0.3
CCGAGGCG	0.333
GCGGCGAC	0.434
GCCTTGCA	0.33

Sequence	PBM E-score
CGCCTTGA	0.0844
AGCCGTAA	0.31
ATCGGCAT	0.238
TACTAGGA	-0.15
AGCACGGC	0.451
ATTTGCCG	0.335
AAGGCACA	0.338
CGGCCGCA	0.325
ACAAGATG	-0.052
ACCGTAGA	0.0293
GTCGGCTA	-0.0709
AGGCTATG	-0.196
GCGCGCGA	0.285
TCCGTAGA	0.0858
CGCCATCA	-0.144
GTCGGCGA	-0.0125
CAGGCGCA	-0.031
CACTGCCA	0.0847
CACACGGC	0.471
CACGCCGC	0.417
TGACCGCA	0.025
CTCCGCGC	0.227
CGGCGGGA	0.207
AGATAGAG	-0.0214
GAGGCGGC	0.374

Sequence	PBM E-score
CCCGCAGC	-0.123
GCTTTGTA	0.135
AGGGCGTC	0.131
CACGGCTC	0.469
AAGCTCAT	-0.206
GGATCTAC	-0.105
AGGCATAC	0.0863
GTTGAATA	0.0719
GAGAGGCA	0.208
CGGCGCTA	0.453
TATAGCGA	-0.151
CATTGCCC	0.0291
CACGGCCA	0.34
CTTTTTGC	0.0819
GACTAGCC	-0.194
GAGTACTA	0.051
AGGCACAC	0.0169
CGGCATCC	0.353
CGCCGTGA	0.376
CCGGCGGA	0.0459
AAGCGTAC	-0.161
CGTAAGGC	0.358
GACGCCGC	0.453
ATACCTGG	-0.284
GCGTCTAC	-0.155

Sequence	PBM E-score
TCTTTGCA	0.165
GCCGAGGA	0.0308
AGGTTGCC	-0.0941
AAGTCAGC	0.0691
CGGCCGTC	0.16
AACGGGCT	-0.293
AGGCAACA	0.143
CGAGCCCA	-0.215
GGCATTAC	0.364
CTGTAGCC	0.041
GACTGCTC	-0.287
AGCCGAAC	-0.0533
GACGGGAC	-0.203
CGCCGGCG	0.312
GCGCGGAA	0.263
CTGCCGCC	0.226
TCCGAAAA	-0.159
AAGCGGGT	-0.0561
CGCGGAAC	0.383
GCCGGCGC	0.346
ACACACGA	0.135
ACCCGTTC	0.0622
AACGGCGG	0.378
AGGCACTC	0.139
GGGCATCA	0.104

Sequence	PBM E-score
GCGCGGGA	0.163
GCCGCGAC	0.282
GCAACGGC	0.411
AGTTGACC	-0.0773
ACTGGAAG	-0.2
CTTCCGTA	0.163
CCGTGCGA	0.415
CATTCGAC	-0.0891
CGCGGCGA	0.451
ACCGCCCT	-0.14
AATTACTC	0.144
AAGGCGGC	0.319
CCCCCGCG	-0.0598
CCGCACAA	0.285
ATTGTGCA	0.162
AGTATAAA	0.297
GACAATGA	-0.247
CCCTTATA	-0.15
CCTGCTTA	-0.0853
AAGTCCCG	-0.145
AACGAGTT	-0.18
AGCCGCGA	0.159
CATTGCCG	0.358
CTTATAGC	-0.0511
TGAGAAAA	0.116

Sequence	PBM E-score
AATGTGCC	0.323
ATGGCGCA	0.0846
ATGGCAAC	0.289
CACGGCTA	0.415
GACACTCC	0.0152
ATGCCGTG	0.484
CAAAACGC	0.322
ACGGCCAC	0.3
ACACACGT	0.0897
CGGCGTTA	0.454
ATCAGAGC	0.0942
AATCCGCG	0.111
GACTGACC	-0.312
AGAGTATG	-0.303
ATACGGGA	0.125
CTTGATGA	0.1
ACGAGGGA	-0.0556
GAGGCGAA	0.206
AACGCCCC	0.213
CGGCAAGC	0.124
CGATGCCG	0.415
AAGTAAGG	-0.0479
ACGCGGTG	0.0603
ATACGGCA	0.483
GCGCATCC	0.0373

Sequence	PBM E-score
GACAACAA	0.0779
CAGGCGTC	-0.00022
CGTGCGGC	0.476
CGCGGCAA	0.424
AGTTATCG	0.106
GGGCGAAC	0.0424
CCGCACGA	0.27
CAAAGACG	0.0347
CGATAGGC	0.135
CCCGCTGA	-0.297
CAGCGCCA	0.0346
CAGAGCCG	0.338
CGGAGCCG	0.302
ACGAGGCT	0.323
CTAATGCC	0.221
TGCGCTAA	-0.0463
ATCGCGCG	0.235
AGGGCTCA	-0.101
ATGAGCTG	-0.175
CCGCACAG	0.201
TATCTCCA	0.103
CAGGCACA	-0.259
TACCGTAA	0.0576
ATGGCACA	0.229
AAATTAAG	-0.00684

Sequence	PBM E-score
AAGAACCA	-0.0227
CCAAGACA	-0.137
ACGCGCTC	0.105
ACTACGGC	0.359
CCTGCGCC	0.295
CAAGCTAC	-0.171
ATGTGCCA	0.137
CAACCACG	0.0433
GGCATTAA	0.319
GTCACGGA	-0.0129
GCCGCGGC	0.474
CAAGACGG	-0.0357
CAGGCACC	-0.107
TGGCGTAA	0.0095
GCCGTGCC	0.487
AAGGCGGA	-0.099
CAGAACGA	0.00724
TCCTCTAA	-0.222
GAATGCCA	0.134
CCGGCGTA	0.0906
AGTTGAGG	-0.0375
AGAGAGTC	-0.173
GTTCAAGA	0.0574
ACGCGGTC	-0.0102
CTCGCCAA	0.0165

Sequence	PBM E-score
ACCGGCAT	0.0121
ACCGCGGA	-0.0118
AGAGGCGC	0.327
CAAAAGGC	0.359
ACGCCGAT	0.23
TCGTGCCA	0.177
CAGTAACG	0.0111
TGTGCAAA	-0.111
AACTATCG	-0.203
CCGCGTCG	0.355
ACGCCGAC	0.204
ACCGTTGA	-0.134
ACATAAAC	0.129
AAAAGCTC	-0.131
AAACGGAT	0.259
ATCAGCAT	0.0572
ATAGCAGC	-0.187
AACGGCCG	0.333
ACTACGGG	-0.222
ACGCGCCA	0.0175
ACAAGTGC	-0.127
AGGTGCGG	0.189
CCGTATCG	0.215
ACTGCGGC	0.381
AACGGCAA	0.432

Sequence	PBM E-score
GTTCAAAC	0.323
AACGCCTT	0.328
CAGGGCAC	0.355
CCCGCGGA	0.0756
ACAAGGGA	-0.144
AAGAGCCT	0.134
CAAGCGGG	-0.168
AAAGGCGG	0.111
CTCTTACC	0.201
AAAGCGGC	0.366
ACCGCGAT	0.0376
ACCCGCAT	0.1
CGCCGTAG	0.465
ACCGCCCC	-0.144
ACCAGGCT	-0.326
GTGCCTCA	0.365
AGCGCCCT	0.319
GCCGCGAA	0.159
ACGAGGCG	0.457
ACAAACGA	0.129
ACGTGCCT	0.278
TATGGCGA	0.0899
GGTGCGAC	-0.0804
CGATGCCC	0.0311
GCAACAGC	0.0755

Sequence	PBM E-score
TAAATCAA	0.0833
AACTTCAT	0.092
CAGGCGCG	0.113
CGCGGCTA	0.397
ACGCCTCT	0.0123
CAACGCCG	0.391
ACGCCTTC	0.204
CGCGGAGA	0.109
CCCGCCGG	-0.213
ATTGCTAA	0.0687
ATTGAGGA	-0.0544
AGCATTAA	-0.0764
AAGCCGGG	-0.211
AGCGGCCA	-0.114
TGCCAGCA	0.01
GCGGCTTA	0.234
GCGGCAAA	0.383
CCCGCGGG	0.104
TCAATGAA	0.0662
CACTAGTG	0.056
CGCGCGGC	0.483
CGACGGCC	0.0289
AGGCGACT	0.0881
GGGCGAGA	-0.132
ACCGGCAC	0.301

Sequence	PBM E-score
AGTCTTCC	-0.0735
AGCCATCC	0.0193
AAGGCATC	0.292
CCCCGTAA	-0.0389
CCTAATCA	-0.0333
AGGGCAAT	0.156
ACCGGCTG	-0.0577
CCACGTGC	0.215
TAAGTCGA	-0.123
CGTGCCGC	0.475
GCGCGGCA	0.483
AGTTCATG	0.0464
CAAGCGGC	0.466
CGCGGCTC	0.464
AGTAAGGC	0.163
ATCCTAGC	-0.102
ATGCTTGC	-0.24
CAGGGGGG	-0.469
AGCTGCTC	-0.127
CTCTGAAA	0.0291
